For 34 compounds, outcome and Potency results are on record in PubChem BioAssay AID2479 (National Center for Advancing Translational Sciences (NCATS), 2010).

Each structure is given as a SMILES string. Inconclusive results are not listed. Active and inactive are the calls of the source. Calls follow the shape of the full dose curve.

Chain of Thyroid hormone receptor beta (Homo sapiens) (P10828 whole entry, looked up): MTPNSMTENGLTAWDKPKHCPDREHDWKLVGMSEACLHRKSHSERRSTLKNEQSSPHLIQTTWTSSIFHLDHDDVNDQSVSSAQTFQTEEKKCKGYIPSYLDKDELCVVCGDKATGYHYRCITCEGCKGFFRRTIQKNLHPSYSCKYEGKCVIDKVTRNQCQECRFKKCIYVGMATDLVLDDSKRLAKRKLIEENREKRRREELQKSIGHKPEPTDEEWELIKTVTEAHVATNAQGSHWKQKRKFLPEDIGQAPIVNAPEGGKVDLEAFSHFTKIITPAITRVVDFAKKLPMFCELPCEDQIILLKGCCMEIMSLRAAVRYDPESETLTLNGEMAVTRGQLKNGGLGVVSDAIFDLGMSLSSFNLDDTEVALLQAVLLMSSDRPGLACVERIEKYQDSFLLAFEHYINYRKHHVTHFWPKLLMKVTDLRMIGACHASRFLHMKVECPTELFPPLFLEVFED

In the assay the target is Thyroid hormone receptor beta (Homo sapiens) (UniProt P10828). Briefly: Gene Reporter Secondary Assay for Inhibitors of the Interaction of Thyroid Hormone Receptor and Steroid Receptor Coregulator 2 in a Thyroid Receptor Assay. Conditions: WRO cells TRb DR4-TRE luciferase reporter, T3, 20 h. An excerpt:
NIH Molecular Libraries Probe Production Network [MLPCN] NIH Chemical Genomics Center [NCGC] MLPCN Grant: DK058080 Assay Provider: R. Kip Guy, St. Jude Children's Research Hospital NCGC Assay Overview: Thyroid receptor (TR) regulates many homeostatic processes including basal metabolism, cardiovascular function, body weight, and lipid trafficking. TR modulators are potential therapeutics for obesity and hyperlipidemias but current thyroid analogs have undesirable side effects, particularly cardiac stimulation. This secondary assay characterized compounds identified in the qHTS for Inhibitors of the Interaction of Thyroid Hormone Receptor and Steroid Receptor Coregulator 2 (PubChem AID 1485). The human follicular thyroid carcinoma cell line WRO (kindly provided by Dr. M. D. Ringel) stably expresses TRb and a luciferase reporter gene fused to TR response element. The addition of T3 ligand elevates expression of the TRE luciferase reporter (DR4-TRE-luc).
NCGC Assay Protocol Summary: Cells were maintained in RPMI 1640 culture medium supplemented with 10% heat-inactivated FBS, 0.33 mg/ml hygromycin, 0.33 mg/ml geneticin, 50 units/ml penicillin, 50 ug/ml streptomycin. Cells were harvested and resuspended at 330,000 cells/ml in assay medium (50% DMEM 50% F-12 medium without Phenol-Red (Cellgro #16-405-CV), L-glutamine, 10% heat inactivated and charcoal treated FBS, 100 uM non-essential amino acid, 50 units/ml penicillin, 50 ug/ml streptomycin). Cells were dispensed at 8,000 cells/25 ul/well into 384 well plates (Corning 3917) and incubated 12 hr at 37 C and 5% CO2. Following transfer of 130 nL compound (ranging from 0.2 to 52 uM) and T3 (100 nM final concentration), the plates were incubated 20 hr incubation at 37 C and 5% CO2. Plates were then equilibrated at ambient temperature for 30 min, 25 ul of Bright-Glo (Promega) was added and luminescence was detected by an EnVision (PerkinElmer).
Background: In a reporter assay the amount or activity of a reporter protein is the signal.
On to `O=C(COC(=O)c1cccc([N+](=O)[O-])c1Cl)NC1C2CC3CC(C2)CC1C3` (centres undefined), for which the compound was classed as inactive.

For the compound `CS(=O)(=O)c1ccc(C(=O)OCC(=O)Nc2cc(C(F)(F)F)ccc2Cl)cc1[N+](=O)[O-]`, the Potency is 22.7 µM (active).

Regarding `CS(=O)(=O)c1ccc(C(=O)OCC(=O)N2CCOCC2)cc1[N+](=O)[O-]`, the Potency was 23 µM (active).

Regarding `CCN(CC)C(=O)COC(=O)c1ccc(S(C)(=O)=O)c([N+](=O)[O-])c1`, the Potency was 16.8 µM (active).

In the case of `Cc1ccc(F)cc1NC(=O)COC(=O)c1ccc(S(C)(=O)=O)c([N+](=O)[O-])c1`, the Potency is 17.9 µM (active).

Turning to `C[S+](=O)([O-])c1ccc(C(=O)OCC(=O)NC2C3CC4CC(C3)CC2C4)cc1` (centres undefined), the compound was classed as inactive.

With `CC(=O)Nc1cccc(C(=O)OCC(=O)NC(=O)C2CCCCC2)c1`, the outcome was inactive.

As to `O=C(COC(=O)c1ccc(C(F)(F)F)cc1)NC(=O)C1CCCCC1`, the compound was called inactive.

For `CS(=O)(=O)c1ccc(C(=O)OCC(=O)N2Cc3ccccc3C2)cc1[N+](=O)[O-]`, the Potency is 12.6 µM (active).

With `O=C(COC(=O)c1cc([N+](=O)[O-])ccc1F)NC1C2CC3CC(C2)CC1C3` (centres undefined), the compound was classed as inactive.

For `CS(=O)(=O)c1ccc(-c2nnc(-c3ccccc3)o2)cc1[N+](=O)[O-]`, the Potency is 15.7 µM (active).

On to `CC(=O)N1CCN(C(=O)COC(=O)c2ccc([S+](C)(=O)[O-])c([N+](=O)[O-])c2)CC1`, for which the outcome was inactive.

Take `CCN1CCN(C(=O)COC(=O)c2ccc(S(C)(=O)=O)c([N+](=O)[O-])c2)C(C)C1` (centres undefined): the Potency was 23.5 µM (active).

In the case of `O=C(COC(=O)c1ccc(F)c([N+](=O)[O-])c1)NC1C2CC3CC(C2)CC1C3` (centres undefined), the compound was classed as inactive.

For the compound `COc1cccc(CNC(=O)COC(=O)c2ccc(S(C)(=O)=O)c([N+](=O)[O-])c2)c1`, the Potency was 21.5 µM (active).

Turning to `CS(=O)(=O)c1ccc(C(=O)OCC(=O)N2CCc3ccccc32)cc1[N+](=O)[O-]`, the Potency is 18.6 µM (active).

On to `O=C(COC(=O)c1cc([N+](=O)[O-])ccc1Cl)NC1C2CC3CC(C2)CC1C3` (centres undefined), for which the compound was called inactive.

For the compound `C[S+](=O)([O-])c1ccc(C(=O)OCC(=O)N2CCNC(=O)C2)cc1[N+](=O)[O-]`, the outcome was inactive.

On to `CC(=O)c1cccc(NC(=O)C(C)OC(=O)c2ccc(S(C)(=O)=O)c([N+](=O)[O-])c2)c1` (centres undefined), for which the Potency was 14.9 µM (active).

Regarding `O=C(COC(=O)c1ccc2ncsc2c1)NC(=O)C1CCCCC1`, the call was inactive.

For the compound `CS(=O)(=O)c1ccc(C(=O)OCC(=O)N2CC(=O)Nc3ccccc32)cc1[N+](=O)[O-]`, the Potency is 15.8 µM (active).

As for `O=C(COC(=O)c1ccc(Cl)c([N+](=O)[O-])c1)NC1C2CC3CC(C2)CC1C3` (centres undefined), the compound was classed as inactive.

Consider `CC1CCCCN1C(=O)COC(=O)c1ccc(S(C)(=O)=O)c([N+](=O)[O-])c1` (centres undefined), for which the Potency was 12.6 µM (active).

For the compound `O=C(COC(=O)c1cccc([N+](=O)[O-])c1)NC1C2CC3CC(C2)CC1C3` (centres undefined), the compound was classed as inactive.

For `CS(=O)(=O)c1ccc(C(=O)OCC(=O)NC(=O)NC2CCCCC2)cc1[N+](=O)[O-]`, the Potency is 12.7 µM (active).

For the compound `C[S+](=O)([O-])c1ccc(C(=O)OCC(=O)N2CCN([S+](C)(=O)[O-])CC2)cc1[N+](=O)[O-]`, the compound was called inactive.

In the case of `CS(=O)(=O)c1ccc(-c2nnc(-c3ccccc3)s2)cc1[N+](=O)[O-]`, the Potency was 11.1 µM (active).

On to `Cc1ccccc1NC(=O)COC(=O)c1ccc(S(C)(=O)=O)c([N+](=O)[O-])c1`, for which the Potency is 22.9 µM (active).

`CS(=O)(=O)c1ccc(C(=O)OCC(=O)NCC2CCCO2)cc1[N+](=O)[O-]` (centres undefined): the Potency was 15.2 µM (active).

As for `CN1CCN(C(=O)COC(=O)c2ccc(S(C)(=O)=O)c([N+](=O)[O-])c2)CC1`, the Potency was 33.9 µM (active).

In the case of `CC1(C)C2CCC1(C)C(NC(=O)COC(=O)c1ccc(S(C)(=O)=O)c([N+](=O)[O-])c1)C2` (centres undefined), the Potency was 12.9 µM (active).

Take `Cc1cc(C(=O)OCC(=O)NC(=O)C2CCCCC2)ccc1[N+](=O)[O-]`: the compound was called inactive.

As for `CCN1CCN(C(=O)COC(=O)c2ccc(S(C)(=O)=O)c([N+](=O)[O-])c2)CC1C` (centres undefined), the Potency was 26.3 µM (active).

Take `CS(=O)(=O)c1ccc(C(=O)OCC(=O)N2CCCC2)cc1[N+](=O)[O-]`: the Potency was 17.7 µM (active).
